# Laboratory results published in the supplement of paper PMC6953052.
# The full ranking holds about 1,700 compounds; the median of “fraction of GFP-LC3-positive cells (≥5 vesicles/cell)” is about 0.058, and the highest 2% start at about 0.59. The sample holds the highest values, similar compounds and a random draw of the others, so the mix is not that of the screen.
# System: CbCln3 +/+ GFP-LC3 cerebellar neuronal cells
# Assay: fraction of GFP-LC3-positive cells (≥5 vesicles/cell); higher = more autophagosome accumulation
# In short: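 Wild-type or mutant CbCln3 cerebellar cells stably expressing GFP-LC3 were plated at 2 × 10^3 per well in 384-well plates and received ~50 nL of compound in DMSO by pin transfer, in duplicate, for 24 h at 33 °C. Hoechst 33342 and LysoTracker Red were added for the last 30 min, after which cells were fixed in 3.2% PFA and three fields per well were imaged at 10×. CellProfiler counted GFP-LC3 vesicles per cell, and out-of-focus images were excluded. The reported value is the fraction of cells reaching a vesicle-count cutoff of 5 or more, averaged over duplicates.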
row,Compound,fraction of GFP-LC3-positive cells
1,COc1ccc2cc1Oc1ccc(cc1)C[C@H]1c3cc(c(OC)cc3CCN1C)Oc1c(OC)c(OC)cc3c1[C@H](C2)N(C)CC3 [Tetrandrine],0.0783
2,C=C(C)[C@@H]1CC[C@]2(C(=O)O)CC[C@]3(C)[C@H](CC[C@@H]4[C@@]5(C)CC[C@H](O)C(C)(C)[C@@H]5CC[C@]43C)[C@@H]12 [Betulinic acid],0.0563
3,Cc1ccsc1/C=C/C1=NCCCN1C.O=C(O)C(O)C(O)C(=O)O [Morantel tartrate],0.0668
4,CCN(CC)C(=S)SSC(=S)N(CC)CC [Disulfiram],0.687
5,O=C(O)CCC(=O)c1ccc(-c2ccccc2)cc1 [Fenbufen],0.0751
6,CC[C@]1(O)C[C@@H]2CN(CCc3c([nH]c4ccccc34)[C@@](C(=O)OC)(c3cc4c(cc3OC)N(C)[C@H]3[C@@](O)(C(=O)OC)[C@H](OC(C)=O)[C@]5(CC)C=CCN6CC[C@]43[C@@H]65)C2)C1.O=S(=O)(O)O [vinblastine],0.691
7,CCCCCCCC/C=C\CCCCCCCC(=O)OC[C@@H](O)COP(=O)(O)O,0.039
8,CCCCCCCC/C=C\CCCCCCCC(=O)OC[C@@H](O)COP(=O)(O)O [Lysophosphatidic acid],0.0399
9,COc1cc2nc(N3CCN(C(=O)c4ccco4)CC3)nc(N)c2cc1OC.Cl [Prazosin hydrochloride],0.156
10,COc1cc2nc(N3CCN(C(=O)C4CCCO4)CC3)nc(N)c2cc1OC.Cl (centres undefined) [Terazosin hydrochloride],0.0471
11,COc1cc2nc(N3CCN(C(=O)c4ccco4)CC3)nc(N)c2cc1OC [prazocin],0.899
12,C[C@]12CC[C@@H]3c4ccc(O)cc4CC[C@H]3[C@@H]1CCC2=O [Estrone],0.0194
13,CC(C)=CC[C@@H](O)C1=CC(=O)c2c(O)ccc(O)c2C1=O [Shikonin],0.7
14,CC/C=C\C/C=C\C/C=C\C/C=C\C/C=C\CCCC(=O)O,0.047
15,CC/C=C\C/C=C\C/C=C\C/C=C\C/C=C\CCCC(=O)O [Eicosapentaenoic acid (20:5 n-3)],0.0669
16,Clc1ccc(C(Cn2ccnc2)OCc2csc3c(Cl)cccc23)c(Cl)c1.O=[N+]([O-])O (centres undefined) [Sertaconazole nitrate],0.0474
17,O=C(O)c1cc(N(Cc2ccccc2O)Cc2cc(O)ccc2O)ccc1O,0.0412

row,Compound,fraction of GFP-LC3-positive cells
1,O=C(O)c1cc(N(Cc2ccccc2O)Cc2cc(O)ccc2O)ccc1O [Lavendustin A],0.0834
2,CCCCNc1c(C(=O)OCC)c(C)nc2c1cnn2CC.Cl [Tracazolate hydrochloride],0.0505
3,Cc1c(OCC(F)(F)F)ccnc1CS(=O)c1nc2ccccc2[nH]1 (centres undefined) [Lansoprazole],0.0343
4,COC1=CC(=O)C[C@@H](C)[C@]12Oc1c(Cl)c(OC)cc(OC)c1C2=O [Griseofulvin],0.172
5,Cc1ncc(C[n+]2csc(CCO)c2C)c(N)n1.Cl.[Cl-] [Thiamine hydrochloride],0.0725
6,CC[C@H](C)C(=O)O[C@H]1C[C@@H](C)C=C2C=C[C@H](C)[C@H](CC[C@@H]3C[C@@H](O)CC(=O)O3)[C@H]21 [Mevinolin (lovastatin)],0.203
7,CC(C)(Oc1ccc(C2CC2(Cl)Cl)cc1)C(=O)O (centres undefined) [Ciprofibrate],0.0359
8,CCN(CC)C(=O)N1CCN(C)CC1.O=C(O)CC(O)(CC(=O)O)C(=O)O [Diethylcarbamazine citrate],0.0418
9,CC(=O)O[C@H]1C(=O)[C@@]2(C)[C@H]([C@H](OC(=O)c3ccccc3)[C@]3(O)C[C@H](OC(=O)[C@H](O)[C@@H](NC(=O)c4ccccc4)c4ccccc4)C(C)=C1C3(C)C)[C@]1(OC(C)=O)CO[C@@H]1C[C@@H]2O [Paclitaxel],0.642
10,CC(=O)O[C@H]1C(=O)[C@@]2(C)C([C@H](OC(=O)c3ccccc3)[C@]3(O)C[C@H](OC(=O)[C@H](O)[C@@H](NC(=O)c4ccccc4)c4ccccc4)C(C)=C1C3(C)C)[C@]1(OC(C)=O)CO[C@@H]1C[C@@H]2O (some centres undefined) [taxol =paclitaxel],0.536
11,CS(=O)c1ccc(-c2nc(-c3ccc(F)cc3)c(-c3ccncc3)[nH]2)cc1 (centres undefined),0.023
12,Cc1cnc(C(=O)NCCc2ccc(S(=O)(=O)NC(=O)NC3CCCCC3)cc2)cn1 [Glipizide],0.057
13,CCOC(=O)n1ccn(C)c1=S [Carbimazole],0.0518
14,N=C(N)NCC1COC2(CCCCC2)O1.N=C(N)NCC1COC2(CCCCC2)O1.O=S(=O)(O)O (centres undefined) [Guanadrel sulfate],0.041
15,CC/C=C/C/C=C/C/C=C/CCCCCCCCCC(=O)O [Eicosatrienoic acid (20:3 N-3)],0.0456
16,"CCCCC/C=C/C/C=C/CCCCCCCCCCCC(=O)O [13(Z),16(Z)-Docosadienoic acid]",0.0709
17,CC(=O)OCC(=O)[C@@]1(OC(C)=O)[C@@H](C)C[C@H]2[C@@H]3C[C@H](F)C4=CC(=O)C=C[C@]4(C)[C@@]3(F)[C@@H](O)C[C@@]21C [Diflorasone Diacetate],0.085
